Where “and” joins values, the source holds several entries; their conditions need not be identical. Equal values may be shown once. Compounds without any hit were thinned out: in the full panel of roughly 79,000, 15% have a hit. Calls of active or inactive are those of the source. Cut-off read from the data, not from the text of the source: active = growth inhibition above about 70%; inactive = the rest.
Assays:
[1] = NCI Yeast Anticancer Drug Screen. Data for the wt1 strain (AID 149);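 note: 0% = growth of vehicle-treated wt1 cultures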; conditions: S. cerevisiae wt1 strain (SPY 50644) growth inhibition, hits give high values
How it was run: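 Using yeast strain wt1, compound-induced growth inhibition was determined against vehicle-treated cultures.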

[2] = NCI Yeast Anticancer Drug Screen. Data for the rad50EPP+ strain (AID 151);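 note: 0% = growth of vehicle-treated control cultures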; conditions: S. cerevisiae rad50 mutant strain, hits give high values
How it was run: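 Measured: growth inhibition of rad50EPP+ yeast. Reference: vehicle-treated controls. Screen uses strains with defined genetic alterations in DNA damage repair or cell cycle control.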

[3] = NCI Yeast Anticancer Drug Screen. Data for the rad50 strain (AID 155);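 note: 0% = growth of vehicle-only cultures of the same strain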; conditions: S. cerevisiae rad50 strain growth inhibition, hits give high values
How it was run: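 Relative growth inhibition (compound vs vehicle) was measured in yeast with a defined repair-gene alteration.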

[4] = NCI Yeast Anticancer Drug Screen. Data for the mec2-1 strain (AID 157); conditions: S. cerevisiae mec2-1 strain, hits give high values
How it was run: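 Compounds were applied to mec2-1 yeast cells. Their growth was then compared with that of vehicle-treated cultures to give growth inhibition.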

[5] = NCI Yeast Anticancer Drug Screen. Data for the sgs1 mgt1 strain (AID 161);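 note: 0% = growth of cultures given vehicle only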; conditions: S. cerevisiae sgs1 mgt1 strain, hits give high values
How it was run: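 Compounds are added to genetically altered yeast, and growth is compared with cultures given vehicle alone to give percent inhibition.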

[6] = NCI Yeast Anticancer Drug Screen. Data for the CLN2oe strain (AID 163);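 note: 0% = growth of vehicle-only control cultures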; conditions: S. cerevisiae CLN2oe strain, hits give high values
How it was run: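 Cells of an engineered yeast line with disturbed cell-cycle regulation are treated with compound. Inhibition of growth is then calculated relative to the vehicle-treated reference.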

[7] = NCI Yeast Anticancer Drug Screen. Data for the cln2 rad14 strain (AID 165);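 note: 0% = growth equal to vehicle treated cultures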; conditions: S. cerevisiae cln2 rad14 strain, hits give high values
How it was run: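 Strain: cln2 rad14 yeast, altered in cell cycle control and DNA damage repair. Read-out: growth inhibition vs vehicle.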

[8] = NCI Yeast Anticancer Drug Screen. Data for the bub3 strain (AID 167); conditions: S. cerevisiae bub3 mutant strain, hits give high values
How it was run: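 Screening used yeast with an engineered genetic alteration affecting cell cycle control. Compound-exposed cultures were compared with vehicle cultures, and reduced growth was taken as inhibition.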

[9] = NCI Yeast Anticancer Drug Screen. Data for the wt2 strain (AID 169);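 note: 0% = growth of vehicle-treated yeast cultures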; conditions: S. cerevisiae wt2 strain growth inhibition, hits give high values
How it was run: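 Growth of compound-treated yeast is measured and expressed as inhibition relative to vehicle-only controls.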

[10] = NCI Yeast Anticancer Drug Screen. Data for the mlh1 strain (AID 171);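 note: 0% = growth of vehicle-treated control cultures of the same strain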; conditions: S. cerevisiae mlh1 strain growth inhibition, hits give high values
How it was run: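 Test agents were incubated with yeast bearing a defined DNA damage repair or cell cycle control alteration; values are growth inhibition normalised to vehicle-treated cultures.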

[11] = NCI Yeast Anticancer Drug Screen. Data for the sgs1 strain (AID 173);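 note: 0% = growth of vehicle-only control cultures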; conditions: S. cerevisiae sgs1 mutant, hits give high values
How it was run: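 Strain with an altered DNA repair or cell cycle pathway exposed to compound. Growth then measured. Value = inhibition versus vehicle control.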

[12] = NCI Yeast Anticancer Drug Screen. Data for the mlh1 rad18 strain (AID 175); conditions: S. cerevisiae mlh1 rad18 strain growth inhibition, hits give high values
How it was run: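 A repair-deficient yeast strain is exposed to test compound, and growth is scored relative to vehicle-treated controls.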

[13] = NCI Yeast Anticancer Drug Screen. Data for the rad18 strain (AID 177); conditions: S. cerevisiae rad18 mutant growth inhibition, hits give high values
How it was run: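 DNA-repair-defective yeast; compound treatment; growth inhibition scored against vehicle.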

[14] = NCI Yeast Anticancer Drug Screen. Data for the rad14 strain (AID 159);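 note: 0% = growth of vehicle-treated control cultures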; conditions: S. cerevisiae rad14 strain growth inhibition, hits give high values
How it was run: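 Screen for anticancer potential: a yeast strain altered in DNA damage repair is grown with compound, and reduced growth is quantified against vehicle controls.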

[15] = at 5.0 µM (retest, dose inferred, filed as 0.5)
[16] = at 50.0 µM (retest, dose inferred, filed as 5.0)

Measured: growth inhibition

COc1ccc(/C(C#N)=C/c2ccc(OC)c(OC)c2)cc1
active: [3]; [16] 83% | [4]; [16] 92% | [8]; [16] 75% | [12]; [16] 81%
inactive: [1]; at 1.2 µM -37% | [1]; at 3.7 µM -21% | [1]; at 11.0 µM -22% | [1]; at 33.0 µM -23% | [1]; at 100.0 µM 0% | [2]; at 1.2 µM -17% | [2]; at 3.7 µM 0% | [2]; at 11.0 µM 8% | [2]; at 33.0 µM 60% | [2]; at 100.0 µM 54% | [3]; at 1.2 µM 2% | [3]; at 3.7 µM -4% | [3]; [15] 46% | [3]; at 11.0 µM -12% | [3]; at 33.0 µM 6% | [3]; at 50.0 µM 15.1% and 51.5% | [3]; at 100.0 µM 14% | [4]; at 1.2 µM -11% | [4]; at 3.7 µM -7% | [4]; [15] 56% | [4]; at 11.0 µM -21% | [4]; at 33.0 µM -10% | [4]; at 50.0 µM 43.8% and 38% | [4]; at 100.0 µM 18% | [5]; [15] -15% | [5]; [16] 57% | [5]; at 50.0 µM 46.8% | [6]; at 1.2 µM 13% | [6]; at 3.7 µM 9% | [6]; at 11.0 µM -2% | [6]; at 33.0 µM 0% | [6]; at 100.0 µM -5% | [7]; [15] 55% | [7]; [16] 60% | [7]; at 50.0 µM 7.8% | [8]; at 1.2 µM -5% | [8]; at 3.7 µM -3% | [8]; [15] 10% | [8]; at 11.0 µM 2% | [8]; at 33.0 µM 9% | [8]; at 50.0 µM 50.2% | [8]; at 100.0 µM 51% | [9]; at 1.2 µM -49% | [9]; at 3.7 µM -35% | [9]; at 11.0 µM -21% | [9]; at 33.0 µM -5% | [9]; at 100.0 µM 21% | [10]; at 1.2 µM -8% | [10]; at 3.7 µM 2% | [10]; at 11.0 µM 10% | [10]; at 33.0 µM 28% | [10]; at 100.0 µM 40% | [11]; at 1.2 µM -8% | [11]; at 3.7 µM -13% | [11]; at 11.0 µM -20% | [11]; at 33.0 µM 2% | [11]; at 100.0 µM 16% | [12]; [15] 30% | [12]; at 50.0 µM 26.1% and 58.4% | [13]; at 1.2 µM -13% | [13]; at 3.7 µM -17% | [13]; at 11.0 µM -13% | [13]; at 33.0 µM 0% | [13]; at 100.0 µM 13%

COCCCN(Cc1cc(OC)c(OC)c(OC)c1)C(=S)Nc1cccc(Cl)c1
active: [8]; [16] 79% | [8]; at 50.0 µM 72.2% | [8]; at 100.0 µM 72%
inactive: [1]; at 1.2 µM 15% | [1]; at 3.7 µM 12% | [1]; at 11.0 µM 9% | [1]; at 33.0 µM 15% | [1]; at 100.0 µM 24% | [2]; at 1.2 µM -12% | [2]; at 3.7 µM -21% | [2]; at 11.0 µM -28% | [2]; at 33.0 µM -6% | [2]; at 100.0 µM -9% | [3]; at 1.2 µM -24% | [3]; at 3.7 µM -13% | [3]; [15] 43% | [3]; at 11.0 µM -14% | [3]; at 33.0 µM -8% | [3]; [16] 69% | [3]; at 50.0 µM 22.7% | [3]; at 100.0 µM 40% | [4]; at 1.2 µM -12% | [4]; at 3.7 µM 4% | [4]; [15] 51% | [4]; at 11.0 µM -19% | [4]; at 33.0 µM -18% | [4]; [16] 56% | [4]; at 50.0 µM -9.3% | [4]; at 100.0 µM 20% | [14]; at 1.2 µM -28% | [14]; at 3.7 µM -7% | [14]; at 11.0 µM -32% | [14]; at 33.0 µM -32% | [14]; at 100.0 µM 15% | [5]; [15] -32% | [5]; [16] 4% | [5]; at 50.0 µM 24.4% | [6]; at 1.2 µM 0% | [6]; at 3.7 µM -9% | [6]; at 11.0 µM -30% | [6]; at 33.0 µM -26% | [6]; at 100.0 µM 1% | [7]; [15] 41% | [7]; [16] 46% | [7]; at 50.0 µM 17.4% | [8]; at 1.2 µM -3% | [8]; at 3.7 µM 0% | [8]; [15] 5% | [8]; at 11.0 µM -2% | [8]; at 33.0 µM 30% | [9]; at 1.2 µM 5% | [9]; at 3.7 µM -3% | [9]; at 11.0 µM -9% | [9]; at 33.0 µM 14% | [9]; at 100.0 µM 43% | [10]; at 1.2 µM 0% | [10]; at 3.7 µM -19% | [10]; at 11.0 µM -38% | [10]; at 33.0 µM -30% | [10]; at 100.0 µM 31% | [11]; at 1.2 µM -20% | [11]; at 3.7 µM -22% | [11]; at 11.0 µM -21% | [11]; at 33.0 µM -16% | [11]; at 100.0 µM 36% | [12]; [15] 46% | [12]; [16] 67% | [12]; at 50.0 µM 19.2% | [13]; at 1.2 µM -17% | [13]; at 3.7 µM -25% | [13]; at 11.0 µM -17% | [13]; at 33.0 µM -15% | [13]; at 100.0 µM 27%

CN(C)Cc1cccc(CN(C)C)[c]1[Sn]([Br])([c]1ccccc1)[c]1ccccc1
active: [1]; at 100.0 µM 96% | [3]; at 33.0 µM 82% | [3]; [16] 94% | [3]; at 50.0 µM 81.8% | [3]; at 100.0 µM 97% | [4]; [16] 98% | [4]; at 50.0 µM 86.2% | [4]; at 100.0 µM 94% | [5]; [16] 95% | [5]; at 50.0 µM 88.8% | [6]; at 100.0 µM 91% | [7]; at 50.0 µM 86.9% | [8]; [16] 95% | [8]; at 50.0 µM 88.8% | [8]; at 100.0 µM 95% | [9]; at 33.0 µM 87% | [9]; at 100.0 µM 97% | [10]; at 100.0 µM 96% | [11]; at 33.0 µM 81% | [11]; at 100.0 µM 97% | [12]; [16] 98% | [12]; at 50.0 µM 90.7% | [13]; at 11.0 µM 74% | [13]; at 33.0 µM 82% | [13]; at 100.0 µM 97%
inactive: [1]; at 1.2 µM 20% | [1]; at 3.7 µM 36% | [1]; at 11.0 µM 49% | [1]; at 33.0 µM 58% | [2]; at 1.2 µM 19% | [2]; at 3.7 µM 32% | [2]; at 11.0 µM 30% | [2]; at 33.0 µM 36% | [2]; at 100.0 µM 39% | [3]; at 1.2 µM 30% | [3]; at 3.7 µM 62% | [3]; [15] 44% | [3]; at 11.0 µM 69% | [4]; at 1.2 µM 2% | [4]; at 3.7 µM 22% | [4]; [15] 47% | [4]; at 11.0 µM 42% | [4]; at 33.0 µM 56% | [5]; [15] 18% | [6]; at 1.2 µM -8% | [6]; at 3.7 µM 1% | [6]; at 11.0 µM 15% | [6]; at 33.0 µM 30% | [7]; [15] 13% | [7]; [16] 66% | [8]; at 1.2 µM -7% | [8]; at 3.7 µM 6% | [8]; [15] 32% | [8]; at 11.0 µM 18% | [8]; at 33.0 µM 50% | [9]; at 1.2 µM 10% | [9]; at 3.7 µM 13% | [9]; at 11.0 µM 41% | [10]; at 1.2 µM -2% | [10]; at 3.7 µM 23% | [10]; at 11.0 µM 37% | [10]; at 33.0 µM 60% | [11]; at 1.2 µM 8% | [11]; at 3.7 µM 44% | [11]; at 11.0 µM 66% | [12]; [15] 44% | [13]; at 1.2 µM 42% | [13]; at 3.7 µM 67%
